Broadly, the GI50 is the concentration giving 50% growth inhibition. Lower therefore signals more potent growth inhibition.

In all, about 28,000 sequences went through this assay and about 1,300 (4.6%) were called active. This is one part of a sample in which actives are shown more often than they occur. Cut-off read from the data, not from the text of the source: active = GI50 up to about 1.1 µM and inactive = higher. Measured potencies and affinities stand elsewhere.

The assay has as its system MDA-N.
As for “[Bis(aminomethyl)pentamethylenesilane]tetrachloropaltinum(IV), CHEMBL2146204”, growth was halved (GI50) at 0.935 µM. “[Bis(aminomethyl)pentamethylenesilane]dichloropaltinum(II), CHEMBL2146202” had a concentration for 50% growth inhibition (GI50) of 2.42 µM. The result for “[Bis(aminomethyl)dimethylsilane]tetrachloroplatinum(IV), CHEMBL2146190” reads 15.9 µM. The result for “[Bis(aminomethyl)tetramethylenesilane]tetrachloropaltinum(IV), CHEMBL2146189” reads 2.72 µM; that for CISPLATIN, CHEMBL11359, 6.18 µM; that for “[Bis(aminomethyl)tetramethylenesilane]dichloropaltinum(II), CHEMBL2146205”, 6.89 µM.

Values taken from ChEMBL document CHEMBL1201862, “PubChem BioAssay data set” (2004).
